About 79,000 compounds went through this panel and 15% of them were active in at least one assay; those are over-represented in the sample as a whole. The source made the active and inactive calls. Rule as the data show it: active = growth inhibition above about 70%; inactive = the rest.
test: NCI Yeast Anticancer Drug Screen. Data for the cln2 rad14 strain (AID 165);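 also: 0% = growth equal to vehicle treated cultures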; settings: S. cerevisiae cln2 rad14 strain, at 50.0 µM (retest, dose inferred, filed as 5.0), active compounds read high
Procedure, shortened: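 Relative to vehicle controls, growth inhibition of compound-treated cln2 rad14 yeast was recorded.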

Row | SMILES | growth inhibition
1 | Clc1ccc(OCC(Cn2ccnc2)c2ccc(Cl)cc2)cc1 (stereo not drawn) | 89% (active)
2 | CC(C)C(CC(C)(C)C)OC(=O)Nc1cccc2ccccc12 (stereo not drawn) | 95% (active)
3 | CC(=O)OC[C@@]1(C)[C@@H]2CC[C@]3(C)[C@H](C(=O)C=C4[C@@H]5CC(C)(C)CC[C@]5(C(=O)O)CC[C@]43C)[C@@]2(C)CC[C@@H]1OC(C)=O | 93% (active)
4 | CCOC(=O)C[n+]1c(C)sc2ccccc21 | 18% (inactive)
5 | O=[N+]([O-])c1ccc(/C=N/O)s1 | 95% (active)
6 | C=C(C)COc1ccccc1C(OCC)OCC | 27% (inactive)
7 | CCCCCCCCCCCCCC1OC(=O)C(C)=C1C(=O)O (stereo not drawn) | 59% (inactive)
8 | CC(C)C(Sc1nc(-c2ccccc2)c(-c2ccccc2)[nH]1)c1n[nH]c(=S)n1-c1ccccc1 (stereo not drawn) | 97% (active)
9 | Cc1ccc(-c2c(C#N)c(S)n(NS(=O)(=O)c3ccccc3)c(=O)c2C#N)cc1 | 64% (inactive)
10 | O=C(c1ccccc1)c1ccc2c(c1Cl)C(=O)c1ccccc1C2=O | -16% (inactive)
11 | COc1cccc(C2c3cc4c(cc3OC(O)C2C)OCO4)c1O (stereo not drawn) | 4% (inactive)
12 | CCC[N+]1=C(/C=C/c2ccc3cccnc3c2O)C(C)(C)c2ccccc21 | 98% (active)
13 | O=C(/C=C/c1ccccc1Cl)c1ccc(F)cc1 | 17% (inactive)
14 | CCN(CC)C(=S)N=Nc1c(O)[nH]c2ccccc12 | 90% (active)
15 | C[CH2][Sn]([CH2]C)([O]C(=O)c1ccccc1OC)[O][Sn]([CH2]C)([CH2]C)[O]C(=O)c1ccccc1OC | 62% (inactive)
16 | CCCCCCCCCCCCCCCC[N+](C)(C)C(C)c1ccc(OC)cc1 (stereo not drawn) | 99% (active)
17 | S=C(NCCc1ccccc1)N/N=C/c1ccc(Cl)cc1 | 45% (inactive)
18 | Cc1cc(Nc2ccc(O)c(CN3CCN(Cc4cc(Nc5cc(C)nc(N)n5)ccc4O)CC3)c2)nc(N)n1 | 94% (active)
19 | CC1C[N+](C)(C)C(C)C(=O)C1(c1ccccc1)c1ccccc1 (stereo not drawn) | -2% (inactive)
20 | O=C1C(Cl)=C(Cl)C(=O)C2CC=CCC12 (stereo not drawn) | 99% (active)

Row | SMILES | growth inhibition
21 | C/C(=N/O)c1ccc2c(c1)C(C)c1ccccc1-2 (stereo not drawn) | -66% (inactive)
22 | c1ccc(N/N=C2/CCCC3/C(=N\Nc4ccccc4)CCCC23)cc1 (stereo not drawn) | 99% (active)
23 | CCCC(C)C/C(C)=C\C(C)(C)C1CC(=O)N(CC)C1=O (stereo not drawn) | 92% (active)
24 | COC(C(=O)C1=C2Oc3c4c(cc(O)c3C(=O)C2C2=C(CCCC2)C1=O)OC(C)(C)C=C4)C(C)CCC=C(C)C (stereo not drawn) | 90% (active)
25 | Cc1cc(Br)c(NC(=O)CBr)cc1C | 94% (active)
26 | Cc1ccc(S(=O)(=O)OCCCCOS(=O)(=O)c2ccc(C)cc2)cc1 | -5% (inactive)
27 | Cc1ccc([N+](=O)[O-])c2c(NCCCN(C)C)c3ccccc3nc12 | 99% (active)
28 | CCOC(=O)c1c(N2CCCC2)nsc1Nc1ccc(F)cc1 | 75% (active)
29 | CC(=O)[C@H]1CC[C@H]2[C@@H]3CC[C@H]4C[C@@H](N5CCOCC5)CC[C@]4(C)[C@H]3CC[C@]12C | 30% (inactive)
30 | CC(C)CCCC(C)C1CCC2C3CCC4=CC(O)CCC4(C)C3CCC12C (stereo not drawn) | 95% (active)
31 | Nc1ccccc1SC(/C=C/NNC1=NC(c2ccccc2)C(c2ccccc2)=NN1)c1ccccc1 (stereo not drawn) | 29% (inactive)
32 | CCOC(=O)C1=C(c2ccccc2)OC(N)=C(C#N)C1c1ccc(C)cc1 (stereo not drawn) | 29% (inactive)
33 | COC1CC(OC(=O)c2ccccc2)C2OC(c3ccccc3)OCC2O1 (stereo not drawn) | 39% (inactive)
34 | O=C(/N=C1\N=Nc2nc(C(C(=O)c3cccs3)c3nc4n(c3O)/C(=N/C(=O)Nc3ccc(Cl)cc3)N=N4)c(O)n21)Nc1ccc(Cl)cc1 (stereo not drawn) | 7% (inactive)
35 | C=CCNC(=S)N/N=C(\CCC)c1ccccn1 | 93% (active)
36 | O=C(c1cc2c(C(F)(F)F)onc2c2ccccc12)C(F)(F)F | 28% (inactive)
37 | O=C1C=CC(=O)C2C1Cc1ccccc1C2c1ccccc1 (stereo not drawn) | 92% (active)
38 | CC1SC2(C(=O)Nc3ccc([N+](=O)[O-])cc32)N(c2ccc(Cl)cc2)C1=O (stereo not drawn) | 97% (active)
39 | CC(=O)OCCn1c2nc(=O)[nH]c(=O)c-2nc2cc(C)c(C)cc21 | 2% (inactive)

same assay, conditions: S. cerevisiae cln2 rad14 strain, at 50.0 µM, active compounds read high

Row | SMILES | growth inhibition
40 | Clc1ccc(OCC(Cn2ccnc2)c2ccc(Cl)cc2)cc1 (stereo not drawn) | 99.5% (active)
41 | CC(C)C(CC(C)(C)C)OC(=O)Nc1cccc2ccccc12 (stereo not drawn) | 6.15% (inactive)
42 | CC(=O)OC[C@@]1(C)[C@@H]2CC[C@]3(C)[C@H](C(=O)C=C4[C@@H]5CC(C)(C)CC[C@]5(C(=O)O)CC[C@]43C)[C@@]2(C)CC[C@@H]1OC(C)=O | 95.7% (active)
43 | CCOC(=O)C[n+]1c(C)sc2ccccc21 | 17.6% (inactive)
44 | O=[N+]([O-])c1ccc(/C=N/O)s1 | 99.2% (active)
45 | C=C(C)COc1ccccc1C(OCC)OCC | 13.7% (inactive)
46 | CCCCCCCCCCCCCC1OC(=O)C(C)=C1C(=O)O (stereo not drawn) | 10.6% (inactive)
47 | CC(C)C(Sc1nc(-c2ccccc2)c(-c2ccccc2)[nH]1)c1n[nH]c(=S)n1-c1ccccc1 (stereo not drawn) | 94.3% (active)
48 | Cc1ccc(-c2c(C#N)c(S)n(NS(=O)(=O)c3ccccc3)c(=O)c2C#N)cc1 | 29.4% (inactive)
49 | O=C(c1ccccc1)c1ccc2c(c1Cl)C(=O)c1ccccc1C2=O | 4% (inactive)
50 | COc1cccc(C2c3cc4c(cc3OC(O)C2C)OCO4)c1O (stereo not drawn) | 12.6% (inactive)
51 | CCC[N+]1=C(/C=C/c2ccc3cccnc3c2O)C(C)(C)c2ccccc21 | 98.9% (active)
52 | O=C(/C=C/c1ccccc1Cl)c1ccc(F)cc1 | 34% (inactive)
53 | CCN(CC)C(=S)N=Nc1c(O)[nH]c2ccccc12 | 89.8% (active)
54 | C[CH2][Sn]([CH2]C)([O]C(=O)c1ccccc1OC)[O][Sn]([CH2]C)([CH2]C)[O]C(=O)c1ccccc1OC | 20.8% (inactive)
55 | CCCCCCCCCCCCCCCC[N+](C)(C)C(C)c1ccc(OC)cc1 (stereo not drawn) | 85.8% (active)
56 | S=C(NCCc1ccccc1)N/N=C/c1ccc(Cl)cc1 | 83% (active)
57 | Cc1cc(Nc2ccc(O)c(CN3CCN(Cc4cc(Nc5cc(C)nc(N)n5)ccc4O)CC3)c2)nc(N)n1 | 89.7% (active)
58 | CC1C[N+](C)(C)C(C)C(=O)C1(c1ccccc1)c1ccccc1 (stereo not drawn) | -13.4% (inactive)
59 | O=C1C(Cl)=C(Cl)C(=O)C2CC=CCC12 (stereo not drawn) | 99.1% (active)

Row | SMILES | growth inhibition
60 | C/C(=N/O)c1ccc2c(c1)C(C)c1ccccc1-2 (stereo not drawn) | 77.4% (active)
61 | c1ccc(N/N=C2/CCCC3/C(=N\Nc4ccccc4)CCCC23)cc1 (stereo not drawn) | 73.8% (active)
62 | CCCC(C)C/C(C)=C\C(C)(C)C1CC(=O)N(CC)C1=O (stereo not drawn) | 83.8% (active)
63 | COC(C(=O)C1=C2Oc3c4c(cc(O)c3C(=O)C2C2=C(CCCC2)C1=O)OC(C)(C)C=C4)C(C)CCC=C(C)C (stereo not drawn) | 80.9% (active)
64 | Cc1cc(Br)c(NC(=O)CBr)cc1C | 46.9% (inactive)
65 | Cc1ccc(S(=O)(=O)OCCCCOS(=O)(=O)c2ccc(C)cc2)cc1 | 28.4% (inactive)
66 | Cc1ccc([N+](=O)[O-])c2c(NCCCN(C)C)c3ccccc3nc12 | 77.3% (active)
67 | CCOC(=O)c1c(N2CCCC2)nsc1Nc1ccc(F)cc1 | 45% (inactive)
68 | CC(=O)[C@H]1CC[C@H]2[C@@H]3CC[C@H]4C[C@@H](N5CCOCC5)CC[C@]4(C)[C@H]3CC[C@]12C | 87.5% (active)
69 | CC(C)CCCC(C)C1CCC2C3CCC4=CC(O)CCC4(C)C3CCC12C (stereo not drawn) | 94.3% (active)
70 | Nc1ccccc1SC(/C=C/NNC1=NC(c2ccccc2)C(c2ccccc2)=NN1)c1ccccc1 (stereo not drawn) | 91.7% (active)
71 | CCOC(=O)C1=C(c2ccccc2)OC(N)=C(C#N)C1c1ccc(C)cc1 (stereo not drawn) | 89% (active)
72 | COC1CC(OC(=O)c2ccccc2)C2OC(c3ccccc3)OCC2O1 (stereo not drawn) | -3.35% (inactive)
73 | O=C(/N=C1\N=Nc2nc(C(C(=O)c3cccs3)c3nc4n(c3O)/C(=N/C(=O)Nc3ccc(Cl)cc3)N=N4)c(O)n21)Nc1ccc(Cl)cc1 (stereo not drawn) | 63.6% (inactive)
74 | C=CCNC(=S)N/N=C(\CCC)c1ccccn1 | 99.2% (active)
75 | O=C(c1cc2c(C(F)(F)F)onc2c2ccccc12)C(F)(F)F | 64.8% (inactive)
76 | O=C1C=CC(=O)C2C1Cc1ccccc1C2c1ccccc1 (stereo not drawn) | 98.8% (active)
77 | CC1SC2(C(=O)Nc3ccc([N+](=O)[O-])cc32)N(c2ccc(Cl)cc2)C1=O (stereo not drawn) | 81.7% (active)
78 | CC(=O)OCCn1c2nc(=O)[nH]c(=O)c-2nc2cc(C)c(C)cc21 | -42.9% (inactive)
